Inconclusive results are not listed. The source made the active and inactive calls. Calls come from the whole dose curve; as a rule, active = well fitted inhibition curve with a large enough effect; inconclusive = small, poorly fitted or top-dose-only effect; inactive = flat fitted curve, though single readings scatter.
These compounds were tested on CP268 (assay: qHTS profiling for inhibitors of Plasmodium falciparum proliferation (AID 504749; note: nearly all actives have a fitted effect of over 60% in size;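 for activity, negative = inhibition: 0% = DMSO vehicle and full inhibition = artemisinin control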)). Conditions: P. falciparum in erythrocytes, SYBR Green DNA, 72 h; series mostly up to 28.7 µM; activity, negative = inhibition: at the top concentration.
Procedure, shortened: (§1)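 SYBR Green fluorescence (ex 485 nm, em 535 nm) reports parasite DNA after 72 h compound exposure of infected red cells at 0.3% parasitemia, 2.5% hematocrit; signal normalized to 0.29 uM artemisinin and vehicle wells.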
Potency is the fitted concentration of half-maximal effect.

Potency, active:
CN[C@H](C)CCC=C(C)C 1.51 µM

activity, negative = inhibition, inactive:
CC1(C)C2CC[C@]1(C)[C@@H](O)C2 -2.16%
OCC1O[C@H](Oc2ccc(O)cc2)C(O)C(O)C1O (stereo partly specified) -0.192%
Nc1nc(F)nc2c1ncn2[C@@H]1O[C@H](CO)[C@@H](O)[C@H]1O 6.92%
CC1OC(OC2CCC3(C)C(CCC4C3CC(O)C3(C)C(C5=CC(=O)OC5)CCC43O)C2)CC(O)C1OC1CC(O)C(OC2CC(O)C(OC3OC(CO)C(O)C(O)C3O)C(C)O2)C(C)O1 (stereo unspecified) 0.052%
CC1OC(OCC2OC(Oc3c(-c4ccc(OCCO)c(OCCO)c4)oc4cc(OCCO)cc(O)c4c3=O)C(O)C(O)C2O)[C@@H](O)C(O)C1O (stereo partly specified) -2.45%

Each compound was assayed on CP269 in the same assay as above. Conditions: P. falciparum in erythrocytes, SYBR Green DNA, 72 h; series mostly up to 28.7 µM; activity, negative = inhibition: at the top concentration.
Procedure, shortened: as §1

activity, negative = inhibition, inactive:
CCCCCCCCCCCCCCCC(=O)OC[C@H](O)[C@H]1OC[C@@H](O)[C@@H]1O -5.74%
C[C@H]1OC(OC2C(O)[C@@H](O)C(OC3C(O)[C@@H](O)C(O)O[C@@H]3CO)O[C@@H]2CO)[C@H](O)C(O)C1N[C@H]1C=C(CO)[C@@H](O)[C@H](O)C1O (stereo partly specified) -0.119%
CCN(CC)CC(=O)Nc1c(C)cc(C)cc1C -7.2%
CC(=O)N[C@H]1[C@H](O[C@@H]2c3ccc(c(Cl)c3)Oc3cc4cc(c3O[C@@H]3O[C@H](CO)[C@@H](O)[C@H](O)C3C)Oc3ccc(cc3Cl)C[C@H]3NC(=O)[C@@H](N)c5ccc(O)c(c5)Oc5cc(O)cc(c5)[C@H](NC3=O)C(=O)N[C@H]4C(=O)N[C@H]3C(=O)N[C@@H]2C(=O)N[C@@H](C(=O)O)c2cc(O)cc(O[C@H]4O[C@H](CO)[C@@H](O)C(O)[C@@H]4O)c2-c2cc3ccc2O)O[C@H](CO)[C@@H](O)[C@@H]1O (stereo partly specified) 3.75% [at 12.8 µM]
NC(=O)c1ncn(C2OC(CO)C(O)C2O)c1N (stereo unspecified) -8.33%
CC1(Cn2ccnn2)[C@H](C(=O)O)N2C(=O)C[C@H]2S1(=O)=O (stereo partly specified) -0.35%
CN(C)CC/C=C1\c2ccccc2COc2ccc(CC(=O)O)cc21 -7.64%
CCCC(=O)O[C@]1(C(=O)COC(C)=O)CC[C@H]2C3C[C@H](F)C4=CC(=O)C=CC4(C)[C@@]3(F)[C@@H](O)CC21C (stereo partly specified) 0.47%
OCCN1CC(O)C(O)C(O)C1CO (stereo unspecified) 6.8%
CC(CCC(=O)O)C1CCC2C3C(=O)C[C@@H]4CC(=O)CC[C@@]4(C)C3CC(=O)[C@]12C (stereo partly specified) -0.989%
O=C(OC[C@@H]1O[C@@](O)(COC(=O)c2cccnc2)[C@H](OC(=O)c2cccnc2)[C@H]1OC(=O)c1cccnc1)c1cccnc1 2.77%
O=[N+]([O-])O[C@H]1CO[C@H]2[C@@H]1OC[C@H]2O -2.89%
COc1cccc(OC)c1C(=O)NC1C(=O)N2C1SC(C)(C)C2C(=O)O (stereo unspecified) -5.09%
NC[C@@H]1O[C@H](OC2[C@@H](CO)O[C@@H](OC3[C@H](O)[C@H](N)C[C@H](N)[C@H]3OC3O[C@H](CO)[C@@H](O)[C@H](O)[C@@H]3N)[C@H]2O)C(N)[C@H](O)[C@@H]1O (stereo partly specified) 0.477%
Cc1ccc(S(=O)(=O)NC(=O)NC(C)Cc2ccccc2)cc1 (stereo unspecified) 6.97%
OCCOC[C@H]1O[C@H](OCCO)[C@H](OCCO)[C@@H](OCCO)[C@@H]1OCCO (tested in a mixture with another compound) -0.859%
C[S+](C)CC[C@H](N)C(=O)O 0.536%
CC[C@@H]1/C=C(\C)C[C@H](C)C[C@H](OC)[C@H]2O[C@@](O)(C(=O)C(=O)N3CCCC[C@H]3C(=O)O[C@H](/C(C)=C/[C@@H]3CC[C@H](Cl)[C@H](OC)C3)[C@H](C)[C@@H](O)CC1=O)[C@H](C)C[C@@H]2OC 1.82%
NC(=O)C1CC2(NC(=O)NC2=O)c2cc(F)ccc2O1 (stereo unspecified) 5.34%
CN1[C@@H]2CC[C@@H]1CC(OC(=O)[C@H](CO)c1ccccc1)C2 (stereo partly specified) -0.0821%
CCCCCCCCCCCC(=O)OCC(O)C1OCC(O)C1O (stereo unspecified) 0.916%
C/C1=C2/[N-]C(C(CC(N)=O)[C@@]2(C)CCC(=O)NCC(C)OP(=O)([O-])O[C@H]2[C@@H](O)[C@@H](n3cnc4cc(C)c(C)cc43)O[C@@H]2CO)[C@]2(C)N=C(/C(C)=C3N=C(/C=C4N=C1C(CCC(N)=O)C\4(C)C)[C@@H](CCC(N)=O)[C@]\3(C)CC(N)=O)[C@@H](CCC(N)=O)[C@]2(C)CC(N)=O.CC(=O)O.[Co] (stereo partly specified) -17.9%
CC1(C)OC[C@@H]2O[C@@]3(C(=O)O)OC(C)(C)O[C@@H]3[C@@H]2O1 5.46%
Cc1ccccc1N1C(=O)c2cc(N)ccc2N/C1=C\F -11.9%
O=C1C(I)=CC(=C(c2cc(I)c(O)c(I)c2)c2ccccc2C(=O)O)C=C1I -10.4%
NC(=O)NC(CCC(=O)O)C(=O)O (stereo unspecified) -3.69%
CC(=O)OCC(=O)[C@@]1(O)CCC2C3C[C@H](C)C4=CC(=O)C=CC4(C)C3C(O)CC21C (stereo partly specified) -6.38%
CC1(C)C2CC[C@]1(C)[C@@H](O)C2 -3.08%
OCC1O[C@H](Oc2ccc(O)cc2)C(O)C(O)C1O (stereo partly specified) -4.33%
Nc1nc(F)nc2c1ncn2[C@@H]1O[C@H](CO)[C@@H](O)[C@H]1O 1.91%
CC1OC(OC2CCC3(C)C(CCC4C3CC(O)C3(C)C(C5=CC(=O)OC5)CCC43O)C2)CC(O)C1OC1CC(O)C(OC2CC(O)C(OC3OC(CO)C(O)C(O)C3O)C(C)O2)C(C)O1 (stereo unspecified) -0.15%
CC1OC(OCC2OC(Oc3c(-c4ccc(OCCO)c(OCCO)c4)oc4cc(OCCO)cc(O)c4c3=O)C(O)C(O)C2O)[C@@H](O)C(O)C1O (stereo partly specified) 1.04%

Potency, active:
CCCCC(=O)OCC(=O)[C@]1(O)Cc2c(O)c3c(c(O)c2[C@H](OC2CC(NC(=O)C(F)(F)F)C(O)C(C)O2)C1)C(=O)c1c(OC)cccc1C3=O (stereo partly specified) 1.69 µM
C[C@H]1[C@@H](OC(=O)CCC(=O)O)OC2OC3(C)CC[C@H]4[C@H](C)CC[C@@H]1[C@@]24OO3 (stereo partly specified) 0.0048 µM
COc1cc2c(cc1O)CCN[C@@]21CS[C@H]2c3c(OC(C)=O)c(C)c4c(c3C(COC1=O)N1C2C2c3c(cc(C)c(OC)c3O)CC([C@@H]1O)N2C)OCO4 (stereo partly specified) 0.0005 µM
C[n+]1c2cc(N)ccc2cc2ccc(N)cc21 0.953 µM
CC[C@@]1(O)C[C@H](O[C@H]2C[C@@H](N(C)C)[C@@H](O[C@H]3C[C@@H](O)[C@@H](O[C@H]4CCC(=O)[C@@H](C)O4)[C@@H](C)O3)[C@@H](C)O2)c2c(cc3c(c2O)C(=O)c2c(O)cccc2C3=O)[C@H]1C(=O)OC 0.849 µM
CCC(C(=O)O)C1OC(C(C)C(O)C(C)C(=O)C(CC)C2OC3(C=CC(O)C4(CCC(C)(C5CCC(O)(CC)C(C)O5)O4)O3)C(C)CC2C)C(C)CC1C (stereo unspecified) 0.0953 µM
COC1CC2CCC(C)[C@](O)(O2)C(=O)C(=O)N2CCCCC2C(=O)OC(C(C)CC2CCC(O)C(OC)C2)CC(=O)C(C)/C=C(/C)C(O)C(OC)C(=O)C(C)CC(C)C=CC=C/C=C\1C (stereo partly specified) 4.26 µM
CN[C@H](C)CCC=C(C)C 0.478 µM

From PubChem BioAssay (NCATS)
